In PubChem BioAssay:
The source made the active and inactive calls.

What was measured:
[1] = small molecules captured by biotinylated probe aFSTL3 – biochemical, small-molecule microarray, fluorescence 635/667, stem cell growth factor project, primary screen (AID 1064); conditions: higher = more signal;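 further: measures binding of the biotinylated anti-FSTL3 antibody to printed compounds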
[2] = binders from COS7 lysate, DM2A8 probe, primary screen, torsin A project, cell lysate, small-molecule microarray, fluorescence 635/667 (AID 1065); conditions: higher = more signal, COS7 lysate expressing mutant human TOR1A
[3] = small molecules captured by biotinylated probe aFGF2 – biochemical, small-molecule microarray, fluorescence 635/667, stem cell growth factor project, primary screen (AID 1067); conditions: higher = more signal;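 further: measures binding of biotinylated aFGF2 protein to printed compounds on slides; z-score merges feature fluorescence and signal-to-noise across triplicate slides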
[4] = small molecules captured by biotinylated probe aFGF10 – biochemical, small-molecule microarray, fluorescence 635/667, stem cell growth factor project, primary screen (AID 1071); conditions: higher = more signal;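 further: score merges 667 nm spot intensity and signal to noise from triplicate slides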
[5] = target: Neurogenic locus notch homolog protein 2 (Homo sapiens) (UniProt Q04721); test: small molecules binding Notch2 protein – biochemical, small-molecule microarray, 635 nm fluorescence, stem cell growth factors, primary screen (AID 1073); conditions: higher = more signal
[6] = target: Pro-neuregulin-1, membrane-bound isoform (Homo sapiens) (UniProt Q02297); test: small molecules binding neuregulin-1 protein – biochemical, small-molecule microarray, fluorescence 635/667, psychiatric disease protein project, primary screen (AID 1075); conditions: NRG1 binding, 635 nm fluorescence, higher = more signal;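 further: score combines 667 nm spot fluorescence with signal to noise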
[7] = test system: Neuregulin-1 EGF-like domain; test: small molecules binding NRG1 EGF domain – biochemical, small-molecule microarray, 635 nm fluorescence, primary screen (AID 1081); conditions: higher = more signal;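 further: binding of the protein to compounds printed on small-molecule microarray slides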
[8] = FRG1 expression reporter modulators in myotubes – cell-based, C2C12 myotubes, firefly/Renilla luciferase, luminescence, FRG1 inhibition for FSHD, primary screen (AID 1084); conditions: FRG1 promoter luciferase, higher = more signal, called active from +8 up or from −8 down
[9] = small molecules captured by biotinylated probe aFST – biochemical, small-molecule microarray, fluorescence 635/667, stem cell growth factor project, primary screen (AID 1086); conditions: higher = more signal;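 further: score merges 667 nm fluorescence with signal-to-noise of each printed compound spot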
[10] = binders of probe aHhip on microarray, primary screen, stem cell growth factor project, biochemical, small-molecule microarray, fluorescence 635/667 (AID 1087); conditions: higher = more signal;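 further: score merges spot fluorescence at 667nm with spot signal to noise ratio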
[11] = test system: PRMT1 (protein arginine N-methyltransferase 1); test: small molecules binding arginine methyltransferase PRMT1 – biochemical, small-molecule microarray, 635 nm fluorescence, primary screen (AID 1088); conditions: higher = more signal;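 further: binding of Prmt1 protein to compounds spotted on small-molecule microarray slides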
[12] = growth effects on S. cerevisiae YJM789 – YJM789 clinical isolate, OD600, 24 h, basal, primary screen (AID 1089); conditions: higher = more signal, called active from +8 up or from −8 down;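 further: growth of clinical yeast isolate S. cerevisiae YJM 789 seeded 1000 cells per well; test concentration not given here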
[13] = S. pombe growth modifiers, basal conditions – strain 972, OD600, 24 h, no modulator, primary screen (AID 1090);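 further: basal condition with compound alone and no growth modifier present; test concentration not given here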; conditions: S. pombe 972 growth, higher = more signal, called active from +8 up or from −8 down
[14] = budding yeast growth modifiers under rapamycin – strain BY4716, OD600, 96 h, primary screen (AID 1091); further: test concentration not given here; conditions: S. cerevisiae BY4716 + rapamycin, higher = more signal, called active from +8 up or from −8 down
[15] = target: Torsin-1A-interacting protein 2 (Homo sapiens) (UniProt Q8NFQ8); test: small molecules binding lysate-expressed LULL1 – cell lysate, human LULL1 lysate, 635/667 nm fluorescence, primary screen (AID 1092); conditions: small-molecule microarray, hLULL1 lysate binding, 635 nm fluorescence; higher = more signal;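 further: probe is lysate of COS7 cells overexpressing human LULL1; score merges per-feature 667 nm fluorescence with signal-to-noise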
[16] = optical density change of DRC41 E. coli – strain DRC41, OD650, 24 h, E. coli filamentation project, primary screen (AID 1093);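 further: MC1000 strain lacking acrAB efflux and sulA so SOS filamentation is blocked; test concentration not given here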; conditions: E. coli DRC41 growth, higher = more signal, called active from +8 up or from −8 down
[17] = probe aLefty2 binding to arrayed compounds – biochemical, biotinylated probe, 635/667 nm fluorescence, primary screen (AID 1094); conditions: small-molecule microarray, higher = more signal;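 further: score merges spot fluorescence near 667 nm with spot signal-to-noise ratio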

Chain of Neurogenic locus notch homolog protein 2 (Homo sapiens) (Q04721 whole entry, looked up, canonical isoform): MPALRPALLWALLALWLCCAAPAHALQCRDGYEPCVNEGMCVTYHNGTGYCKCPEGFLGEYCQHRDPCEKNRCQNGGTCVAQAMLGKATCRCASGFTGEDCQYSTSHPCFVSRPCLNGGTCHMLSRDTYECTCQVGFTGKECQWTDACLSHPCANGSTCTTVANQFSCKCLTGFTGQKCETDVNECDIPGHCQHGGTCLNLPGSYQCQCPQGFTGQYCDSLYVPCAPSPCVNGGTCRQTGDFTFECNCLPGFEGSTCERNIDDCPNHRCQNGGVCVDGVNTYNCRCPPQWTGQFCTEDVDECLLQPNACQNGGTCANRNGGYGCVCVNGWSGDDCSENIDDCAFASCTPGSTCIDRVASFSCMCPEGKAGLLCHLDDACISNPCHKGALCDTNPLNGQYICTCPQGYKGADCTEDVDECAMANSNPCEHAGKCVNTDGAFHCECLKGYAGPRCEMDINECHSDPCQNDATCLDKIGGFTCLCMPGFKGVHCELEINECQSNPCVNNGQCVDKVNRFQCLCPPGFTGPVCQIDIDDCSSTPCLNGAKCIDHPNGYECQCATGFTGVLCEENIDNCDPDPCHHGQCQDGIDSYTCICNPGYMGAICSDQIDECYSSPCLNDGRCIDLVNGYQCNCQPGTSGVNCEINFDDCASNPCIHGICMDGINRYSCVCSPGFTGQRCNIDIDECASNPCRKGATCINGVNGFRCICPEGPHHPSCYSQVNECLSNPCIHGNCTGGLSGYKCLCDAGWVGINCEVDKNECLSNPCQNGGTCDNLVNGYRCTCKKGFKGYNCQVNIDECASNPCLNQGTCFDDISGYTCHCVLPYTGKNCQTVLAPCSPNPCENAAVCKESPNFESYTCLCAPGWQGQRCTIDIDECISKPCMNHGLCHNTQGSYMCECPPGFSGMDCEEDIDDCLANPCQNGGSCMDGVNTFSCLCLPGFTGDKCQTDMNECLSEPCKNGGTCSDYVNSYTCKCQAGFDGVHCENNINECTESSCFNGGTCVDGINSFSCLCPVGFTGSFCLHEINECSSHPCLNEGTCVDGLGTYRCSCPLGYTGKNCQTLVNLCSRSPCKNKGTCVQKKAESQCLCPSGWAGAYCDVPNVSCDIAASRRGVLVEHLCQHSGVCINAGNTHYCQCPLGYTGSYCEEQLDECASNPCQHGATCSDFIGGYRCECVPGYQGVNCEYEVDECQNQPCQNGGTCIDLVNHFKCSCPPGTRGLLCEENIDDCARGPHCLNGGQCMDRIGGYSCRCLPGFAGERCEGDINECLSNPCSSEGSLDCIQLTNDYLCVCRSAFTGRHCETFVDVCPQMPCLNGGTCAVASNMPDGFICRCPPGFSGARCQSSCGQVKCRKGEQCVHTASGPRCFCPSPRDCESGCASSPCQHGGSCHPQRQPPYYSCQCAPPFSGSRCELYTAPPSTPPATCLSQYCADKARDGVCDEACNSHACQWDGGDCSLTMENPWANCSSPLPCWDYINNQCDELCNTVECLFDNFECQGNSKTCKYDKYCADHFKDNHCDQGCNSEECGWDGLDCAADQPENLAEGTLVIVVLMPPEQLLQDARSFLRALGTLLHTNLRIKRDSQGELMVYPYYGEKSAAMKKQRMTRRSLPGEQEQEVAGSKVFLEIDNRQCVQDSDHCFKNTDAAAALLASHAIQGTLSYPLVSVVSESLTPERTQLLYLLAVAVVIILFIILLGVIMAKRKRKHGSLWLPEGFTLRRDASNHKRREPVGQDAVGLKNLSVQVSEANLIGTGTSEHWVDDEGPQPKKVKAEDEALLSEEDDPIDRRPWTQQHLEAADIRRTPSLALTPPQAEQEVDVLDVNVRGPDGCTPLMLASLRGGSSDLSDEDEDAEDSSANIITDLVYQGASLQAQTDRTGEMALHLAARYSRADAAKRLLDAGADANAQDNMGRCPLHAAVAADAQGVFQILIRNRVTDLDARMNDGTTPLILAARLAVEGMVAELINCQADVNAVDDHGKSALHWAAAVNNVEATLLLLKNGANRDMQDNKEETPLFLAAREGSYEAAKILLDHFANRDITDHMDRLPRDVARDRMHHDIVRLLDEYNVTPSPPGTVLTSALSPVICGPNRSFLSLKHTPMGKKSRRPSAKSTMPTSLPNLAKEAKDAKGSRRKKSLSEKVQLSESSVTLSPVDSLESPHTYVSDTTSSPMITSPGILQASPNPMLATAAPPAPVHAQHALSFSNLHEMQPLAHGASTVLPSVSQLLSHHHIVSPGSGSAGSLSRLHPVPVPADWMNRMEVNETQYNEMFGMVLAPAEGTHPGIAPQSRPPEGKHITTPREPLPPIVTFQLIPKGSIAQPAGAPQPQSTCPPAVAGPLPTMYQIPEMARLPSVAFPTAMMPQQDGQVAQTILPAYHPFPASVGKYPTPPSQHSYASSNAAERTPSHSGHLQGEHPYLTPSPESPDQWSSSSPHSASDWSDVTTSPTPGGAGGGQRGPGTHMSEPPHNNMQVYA
Chain of Pro-neuregulin-1, membrane-bound isoform (Homo sapiens) (Q02297 whole entry, looked up, the tested form may be a part, canonical isoform): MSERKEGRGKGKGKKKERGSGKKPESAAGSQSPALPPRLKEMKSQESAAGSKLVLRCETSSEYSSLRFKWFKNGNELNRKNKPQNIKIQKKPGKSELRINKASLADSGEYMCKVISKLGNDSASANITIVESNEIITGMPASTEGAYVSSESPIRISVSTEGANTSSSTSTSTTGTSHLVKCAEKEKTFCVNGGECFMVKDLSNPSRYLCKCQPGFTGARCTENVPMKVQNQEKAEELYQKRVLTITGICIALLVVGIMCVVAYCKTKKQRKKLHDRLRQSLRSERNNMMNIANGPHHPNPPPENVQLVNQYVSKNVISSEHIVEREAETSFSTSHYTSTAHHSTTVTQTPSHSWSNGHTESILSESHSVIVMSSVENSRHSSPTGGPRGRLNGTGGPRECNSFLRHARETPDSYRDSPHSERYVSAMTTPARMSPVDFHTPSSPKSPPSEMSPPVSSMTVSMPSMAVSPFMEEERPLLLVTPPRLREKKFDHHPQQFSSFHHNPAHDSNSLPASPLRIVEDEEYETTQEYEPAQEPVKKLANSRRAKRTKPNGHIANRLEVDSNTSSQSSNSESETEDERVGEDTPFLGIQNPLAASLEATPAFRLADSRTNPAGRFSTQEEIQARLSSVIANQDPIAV
Chain of Torsin-1A-interacting protein 2 (Homo sapiens) (Q8NFQ8 whole entry, looked up): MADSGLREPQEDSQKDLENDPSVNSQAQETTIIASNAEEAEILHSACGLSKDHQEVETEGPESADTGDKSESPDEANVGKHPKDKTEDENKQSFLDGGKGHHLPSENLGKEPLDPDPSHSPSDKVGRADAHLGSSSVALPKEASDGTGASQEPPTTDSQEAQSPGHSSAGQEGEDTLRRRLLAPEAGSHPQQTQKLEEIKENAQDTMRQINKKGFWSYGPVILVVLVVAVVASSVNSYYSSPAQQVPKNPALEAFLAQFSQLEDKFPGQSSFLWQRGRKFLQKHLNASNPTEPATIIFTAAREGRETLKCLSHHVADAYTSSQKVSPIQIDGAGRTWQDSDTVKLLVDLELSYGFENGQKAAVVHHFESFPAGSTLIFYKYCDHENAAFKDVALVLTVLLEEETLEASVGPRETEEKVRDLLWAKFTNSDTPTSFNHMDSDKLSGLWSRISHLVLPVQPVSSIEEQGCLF

Compound	composite z-score [1]	composite z-score [2]	composite z-score [3]	composite z-score [4]	composite z-score [5]	composite z-score [6]	composite z-score [7]	z-score [8]	composite z-score [9]	composite z-score [10]	composite z-score [11]	z-score [12]	z-score [13]	z-score [14]	composite z-score [15]	z-score [16]	composite z-score [17]
CN1C=C(C(=O)OCCS(C)(=O)=O)C(C(=O)OCCS(C)(=O)=O)=CC(CCCO)=CC1c1cccs1 (centres undefined)	-0.329	0.58	-0.197	0.239	0.907	-0.362	0.269	-0.234 (inactive)	0.137	0.0664	1.13	-0.444 (inactive)	-1.22 (inactive)	-2.42 (inactive)	0.454	0.261 (inactive)	0.022
COC(=O)C(CC#Cc1ccc2c(c1)[C@]1(C(=O)N2)[C@H](C(=O)O)[C@H]2C(=O)O[C@H](c3ccccc3)[C@H](c3ccccc3)N2[C@@H]1c1ccc(OCCO)cc1)C(=O)OC	-0.0148	1.74	-0.0144	0.767	1.17	2.11	1.31	-1.19 (inactive)	0.6	-0.0994	1.55	0.299 (inactive)	-1.91 (inactive)	-1.38 (inactive)	3.03	3.49 (inactive)	-0.0816
CC(C)C[C@@H]1NC(=O)[C@@]23C(=O)N[C@@H](Cc4ccccc4)C2[C@H](C)[C@@]2(C)O[C@H]2C3/C=C/CC/C=C/CNC(=O)[C@@H](C)NC1=O (some centres undefined)	-0.574	0.408	-0.178	0.408	0.578	-0.418	0.635	-1.05 (inactive)	0.17	0.21	0.118	0.395 (inactive)	-0.619 (inactive)	-0.697 (inactive)	-0.664	2.82 (inactive)	-0.19
CCCCCCC#C[Si](O[C@H](c1ccccc1)c1cn(Cc2ccccc2)nn1)(C(C)C)C(C)C	-0.331	-0.0435	0.0339	0.388	0.433	-0.0854	-0.0419	-0.494 (inactive)	0.129	0.243	0.63	-0.501 (inactive)	-1.19 (inactive)	-0.287 (inactive)	0.468	2.25 (inactive)	-0.0153
O=C(O)[C@H]1C[C@H]2C(=O)N[C@@H](Cc3ccccc3)C(=O)N2[C@H]1c1ccc(O)cc1	1.01	0.419	-0.0943	-0.769	-1.42	0.511	1.24	1.02 (inactive)	0.16	-0.136	1.32	-0.261 (inactive)	-0.784 (inactive)	-0.322 (inactive)	2.54	0.906 (inactive)	-0.0572
CC(C)CCC[C@@H](C)[C@H]1CC[C@@]2(C)C3=C(CC[C@]12C)[C@@]1(C)CC[C@H](OC(=O)CCl)C(C)(C)C1CC3 (some centres undefined)	-0.503	0.331	-0.0787	0.422	0.753	0.0429	0.59	-0.0513 (inactive)	0.104	-0.0237	-0.132	-0.0688 (inactive)	-0.178 (inactive)	-0.208 (inactive)	0.424	3.26 (inactive)	-0.145
COCCOC(=O)N1C(=O)[C@@]2(c3cc(C#CC4(O)CCCCCC4)ccc31)[C@H](c1ccc(O)cc1)N1[C@H](c3ccccc3)[C@H](c3ccccc3)OC(=O)[C@H]1[C@@H]2C(N)=O	-0.0102	1.54	0.103	0.631	0.397	1.1	0.874	-0.868 (inactive)	0.351	-0.0173	1.5	-0.549 (inactive)	-3.29 (inactive)	-0.624 (inactive)	2.01	2.01 (inactive)	0.178
